Hits are enriched below; roughly 12% of the tested compounds scored in any of these assays.
HP1b binding inh: inhibitors of HP1-beta chromodomain binding to methylated histone tails; AlphaScreen HP1-beta / biotin-H3K9me3 peptide binding; 390,000 compounds, 0.56% hits; Potency, µM (doses to about 114 µM), actives largely listed as inhibitors; AID 540317; also: nearly all actives have a fitted effect of over 70% in size
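AlphaScreen: HP1-beta (50 nM) preformed 30 min with biotin-H3(1-18)K9me3 peptide (50 nM) in PBS pH 7.4, 0.01% Tween-20. Compound added for 30 min at RT, then streptavidin donor/nickel chelate acceptor beads (10 ug/mL) for 30 min.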
G9a block: G9a (human) methyltransferase inhibition | Q96KQ7 | G9a H3K9 monomethylation, AlphaScreen, 2 h | Potency, µM (series often up to 102 µM), hits mostly inhibitors | 350,000 compounds, 8.8% hits; also: nearly all actives have a fitted effect of over 75% in size
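Chemiluminescent proximity detection of H3K9 monomethylation, read after 10 min bead incubation in the dark. Reaction: 20 nM G9a, 500 nM biotin-H3K9 peptide, 20 uM SAM cofactor, 2 h, room temperature, following 15 min enzyme-compound preincubation.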
JMJD2A Tudor inh: inhibitors of human JMJD2A Tudor domain; Potency, µM (highest dose often 114 µM), hits mostly inhibitors; AlphaScreen JMJD2A-Tudor / H3K4me3 peptide binding; 390,000 compounds, 4.4% hits; O75164; also: nearly all actives have a fitted effect of over 50% in size
PLK1 PBD block: PLK1 (human) polo-box domain binding inhibition; P53350; AID 720504; 360,000 compounds, 2.8% hits; Potency, µM, most hits filed as inhibitors; Plk1 PBD binding of FITC phosphopeptide, fluorescence polarization; also: series mostly up to about 57 µM; nearly all actives have a fitted effect of over 65% in size
Target sequence (P53350 whole entry, looked up, the tested form may be a part): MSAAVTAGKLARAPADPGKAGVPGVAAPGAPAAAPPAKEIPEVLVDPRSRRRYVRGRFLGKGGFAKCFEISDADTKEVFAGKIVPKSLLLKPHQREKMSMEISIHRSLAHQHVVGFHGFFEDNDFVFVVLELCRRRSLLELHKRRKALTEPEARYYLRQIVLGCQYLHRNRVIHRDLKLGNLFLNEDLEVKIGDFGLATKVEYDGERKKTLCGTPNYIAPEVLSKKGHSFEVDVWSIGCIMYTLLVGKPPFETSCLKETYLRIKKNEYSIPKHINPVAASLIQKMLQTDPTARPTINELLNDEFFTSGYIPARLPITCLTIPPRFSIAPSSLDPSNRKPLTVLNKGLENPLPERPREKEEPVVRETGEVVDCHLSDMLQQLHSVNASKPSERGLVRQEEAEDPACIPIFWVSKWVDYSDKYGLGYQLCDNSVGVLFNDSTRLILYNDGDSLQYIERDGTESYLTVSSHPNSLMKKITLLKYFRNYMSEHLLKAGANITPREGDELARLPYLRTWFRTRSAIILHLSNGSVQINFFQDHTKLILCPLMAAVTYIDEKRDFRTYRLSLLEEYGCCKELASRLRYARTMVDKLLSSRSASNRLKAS
BAZ2B inh: inhibitors of human BAZ2B bromodomain | AlphaScreen BAZ2B-H3K14Ac peptide displacement | Q9UIF8 | 360,000 compounds, 4.4% hits | Potency, µM (top dose mostly 114 µM), actives largely listed as inhibitors; also: nearly all actives have a fitted effect of over 60% in size
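AlphaScreen displacement of biotin-H3(5-23)K14Ac peptide (50 nM final) from BAZ2B (50 nM final) in PBS pH 7.4, 0.01% Tween-20; complex preformed 30 min RT, then compounds (top 110 uM) 30 min RT, beads 20 min dark.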
Sfp PPTase inh: inhibitors of Bacillus subtilis Sfp phosphopantetheinyl transferase. 310,000 compounds, 3.5% hits. Biochemical Sfp PPTase activity, qHTS. Q9F4F7. Potency, µM, usual class: inhibitors;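 also: the enzyme is Sfp with the accession as filed and its product quenches rhodamine fluorescence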
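Compounds were incubated with enzyme (final 15 nM) for 15 min at room temperature before substrate addition started the reaction. Fluorescence at 525 nm excitation, 598 nm emission was recorded immediately and after 30 minutes.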
Each line names hits and unclear results; the compound was inactive in the other large screens. Calls follow the shape of the dose curve; as a rule, active = well fitted curve in the direction sought with a large enough effect; inconclusive = small, poorly fitted or top-dose-only effect, or another doubt; inactive = no such curve, though single readings can be large; an effect the other way counts as inactive or inconclusive.

CN(C)S(=O)(=O)c1cccc(NC(=S)Nc2ccc(Cl)cc2Cl)c1	PLK1 PBD block inconclusive, Sfp PPTase inh inconclusive
CCc1ccc(-c2nc(CN3CCCC(C(=O)O)C3)c(C)o2)cc1 (centres undefined)	G9a block inconclusive
Cn1cccc1/C=N/N1CCN(Cc2ccccc2Cl)CC1	HP1b binding inh inconclusive, G9a block 28.2µM, JMJD2A Tudor inh 50.1µM, BAZ2B inh 35.5µM, Sfp PPTase inh 56.2µM
CNC(=O)c1cccn1-c1ccsc1C(=O)OC	PLK1 PBD block 3.8µM
O=C(c1ccc(S(=O)(=O)N2CCCCCC2)cc1)N1CCN(c2ccccc2F)CC1	none (no result: G9a block, BAZ2B inh, Sfp PPTase inh)
C#CCOCCOCCOCCNc1nc(N2CCN(C(=O)[C@H]([C@@H](C)CC)n3cc([C@@H](N)CO)nn3)CC2)nc(N2CCN(C(=O)[C@H](Cc3cc4ccccc4[nH]3)n3cc([C@@H](N)Cc4ccc(O)cc4)nn3)CC2)n1	G9a block inconclusive, BAZ2B inh 14µM, Sfp PPTase inh inconclusive (no result: HP1b binding inh, JMJD2A Tudor inh, PLK1 PBD block)
COc1ccc(-c2nc(-c3ccccc3)nc(N3CCN(C)CC3)c2C#N)cc1	JMJD2A Tudor inh inconclusive, BAZ2B inh inconclusive
O=C(CNC(=O)c1ccco1)NCC(=O)OCc1cccc(Cl)c1	none
O=C1c2ccccc2C(=O)N1CC#CCN1CCN(C2CCCCC2)CC1	G9a block 20µM, JMJD2A Tudor inh inconclusive, BAZ2B inh inconclusive
CC(=O)N1CCc2c(sc(NC(=O)C3CC3)c2-c2nc3ccccc3s2)C1	G9a block inconclusive, PLK1 PBD block inconclusive, Sfp PPTase inh 45µM
Cc1cccc(Nc2nc(CC(=O)O)cs2)c1	G9a block inconclusive, BAZ2B inh inconclusive, Sfp PPTase inh inconclusive
C=CCC[C@@H](CCCCC)OC(=O)/C=C/[C@H](O)[C@@H](O)C[C@H](O)CC=C	none (no result: HP1b binding inh, G9a block, JMJD2A Tudor inh, BAZ2B inh, Sfp PPTase inh)
Cc1ccc(OCCC(=O)OC(C)C(=O)Nc2ccc(Cl)cn2)cc1 (centres undefined)	none (no result: Sfp PPTase inh)
Cc1ccc(-n2nc(C)c(C(=O)O)n2)c(C)c1	G9a block 79.4µM
CCOCCN1CCN(C2c3ccccc3CSc3ccccc32)CC1 (centres undefined)	HP1b binding inh inconclusive, JMJD2A Tudor inh 13µM (no result: G9a block, BAZ2B inh, Sfp PPTase inh)
N#Cc1nc(COc2ccccc2)oc1N1CCCCCC1	HP1b binding inh inconclusive, G9a block 45µM, JMJD2A Tudor inh inconclusive, BAZ2B inh 35µM
C=CCn1c(C)cc(C(=O)CSc2n[nH]c(N)n2)c1C	G9a block 32µM, JMJD2A Tudor inh inconclusive
OC[C@@H]1[C@@H](c2ccc(F)cc2)C(c2ccc(F)cc2)=NN1c1ccccc1	none (no result: HP1b binding inh, JMJD2A Tudor inh, PLK1 PBD block, BAZ2B inh)
Cc1ccc(NC(=O)CN2C(=O)COc3ccc(S(=O)(=O)NC4CCCC4)cc32)cc1Cl	none (no result: PLK1 PBD block, Sfp PPTase inh)
COc1ccccc1CCC(=O)Oc1ccc(C#N)cc1OC	G9a block 25.1µM
COc1ccccc1/C=C/C=N/N1CCN(c2ccccn2)CC1	HP1b binding inh inconclusive, JMJD2A Tudor inh inconclusive, BAZ2B inh 50µM
COc1ccc(C2=C(Nc3ccc(Br)c(C)c3)c3ccccc3C2=O)cc1	HP1b binding inh inconclusive, G9a block 2.8µM, JMJD2A Tudor inh inconclusive, BAZ2B inh inconclusive (no result: PLK1 PBD block, Sfp PPTase inh)
C[C@@]1(C(NC(=O)c2cccs2)c2ccc(-c3ccccc3)cc2)C[C@H]1C1CCCCC1 (some centres undefined)	none (no result: HP1b binding inh, G9a block, JMJD2A Tudor inh, PLK1 PBD block, BAZ2B inh)
CCOc1ccc(CN2CCNC(=O)C2CC(=O)NCCc2cnccn2)cc1 (centres undefined)	G9a block inconclusive
O=C(NCc1ccccc1Cl)c1ccc2oc(=O)n(Cc3ccccc3)c2c1	none (no result: PLK1 PBD block, Sfp PPTase inh)
CC1CCN(C(=O)C(C)OC(=O)CSc2ccc([N+](=O)[O-])cc2)CC1 (centres undefined)	JMJD2A Tudor inh inconclusive, PLK1 PBD block 15µM (no result: Sfp PPTase inh)
Cc1cccc2sc(NC(=O)c3cccc(S(=O)(=O)N4CCc5ccccc54)c3)nc12	none
COc1ccc(CCN2C(=O)/C(=C\c3ccco3)SC2=S)cc1OC	G9a block 45µM, BAZ2B inh 8.9µM, Sfp PPTase inh 18µM
COc1ccc(CN(Cc2ccccc2)C(=O)C2CC2)cc1COc1ccc(NC(C)=O)cc1	JMJD2A Tudor inh inconclusive (no result: G9a block, PLK1 PBD block, BAZ2B inh, Sfp PPTase inh)
N#C/C(=C\c1ccc(-c2ccc(C(=O)O)cc2)o1)C(=O)NCC1CCCO1 (centres undefined)	G9a block 10µM, BAZ2B inh inconclusive
Cn1cccc1C(=O)OCC(=O)c1cc2ccccc2o1	G9a block 45µM, JMJD2A Tudor inh inconclusive
Cc1ccc(NC(=O)C2CCCN2S(=O)(=O)c2ccc3c(c2)CCCC(=O)N3)cc1C (centres undefined)	none (no result: PLK1 PBD block, Sfp PPTase inh)
COC(=O)c1ccccc1NC(=O)Cn1c(=O)n(CCCCC(=O)NCc2ccc3c(c2)OCO3)c(=O)c2ccccc21	none (no result: PLK1 PBD block, Sfp PPTase inh)
CCOC1=C2[C@@H](CN(S(=O)(=O)c3ccc(C)cc3)[C@H]2c2ccccc2Cl)[C@H]2C(=O)N(C)C(=O)[C@H]2C1	none (no result: HP1b binding inh, G9a block, JMJD2A Tudor inh, BAZ2B inh, Sfp PPTase inh)
CCCC(=O)N(C1CC(C)C(C#N)(C#N)C1(C#N)C#N)N(C)C (centres undefined)	G9a block 7.08µM, PLK1 PBD block 5.97µM, Sfp PPTase inh 1.78µM
O=C(N1CCCCC1)N1CCN(S(=O)(=O)c2ccccc2)CC1	none
O=C(/C=C/c1ccccc1)c1ccccn1	G9a block inconclusive, Sfp PPTase inh 28.2µM
